According to the supplement of paper PMC10849652:
The full data set covers some 7,900 targets. This sample favours those with a hit. About 0.6% of all pairs of compound and target were hits.

Columns and labels:
Experiment in all cases: log2 fold change, soluble protein after heating vs DMSO (PISA); higher = thermal stabilisation; K562 cells, 10 uM, 30 min; active = over 0.2 and 3.5 SD of the protein, either way, in both replicates (recomputed)
[1] = compound: NC(=O)Nc1cc(-c2cccc(F)c2)sc1C(=O)N[C@H]1CCCNC1
In short: (§1)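 K562 cells at 2×10^6 cells/mL were treated for 30 min with 10 μM compound, and aliquots were heated for 3 min over 48°C-58°C before pooling. Extraction used PBS with 0.5% NP-40 at 4°C, and soluble protein was the supernatant after 21,000xg for 90 min, measured by TMTpro 16plex LC-MS/MS with channel sums equalised. Thermal stability values, relative to control samples and from duplicates, are log2 fold changes.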

[2] = compound: NC(=O)c1cnc(N[C@@H]2CCCC[C@@H]2N)nc1Nc1cccc(-n2nccn2)c1
In short: as §1

[3] = compound: NC1(c2ccc(-c3nc4ccn5c(=O)[nH]nc5c4cc3-c3ccccc3)cc2)CCC1
In short: as §1

[4] = compound: NCC(=O)Nc1ccc(-n2nc(C(F)(F)F)cc2-c2ccc3c(ccc4ccccc43)c2)cc1
In short: as §1

entinostat = compound: Nc1ccccc1NC(=O)c1ccc(CNC(=O)OCc2cccnc2)cc1 [entinostat]
In short: as §1

vorinostat = compound: O=C(CCCCCCC(=O)Nc1ccccc1)NO [vorinostat]
In short: as §1

citarinostat = compound: O=C(CCCCCCNC(=O)c1cnc(N(c2ccccc2)c2ccccc2Cl)nc1)NO [citarinostat]
In short: as §1

silmitasertib = compound: O=C(O)c1ccc2c(c1)nc(Nc1cccc(Cl)c1)c1ccncc12 [silmitasertib]
In short: as §1

[5] = compound: O=C1NC(=O)C(c2cnc3ccccn23)=C1c1cn2c3c(cc(F)cc13)CN(C(=O)N1CCCCC1)CC2
In short: as §1

[6] = compound: c1cc(OCCN2CCCCC2)cc(-c2n[nH]c3ccc(-c4nnc[nH]4)cc23)c1
In short: as §1

entospletinib = compound: c1cn2cc(-c3ccc4cn[nH]c4c3)nc(Nc3ccc(N4CCOCC4)cc3)c2n1 [entospletinib]
In short: as §1

Measured: log2 fold change

SPINDOC (UniProt Q9BUA3)
inactive: [1] 0.09 | [2] 0.003 | [3] 0.014 | [4] -0.061 | entinostat -0.188 | vorinostat -0.014 | citarinostat -0.106 | silmitasertib -0.061 | [5] -0.102 | [6] 0.053 | entospletinib 0.018

SRSF9 (UniProt Q13242)
inactive: [1] 0.079 | [2] 0.17 | [3] 0.398 | [4] 0.171 | entinostat -0.072 | vorinostat 0.029 | citarinostat -0.114 | silmitasertib 0.195 | [5] 0.245 | [6] -0.237 | entospletinib 0.094

SUN1 isoform 9 (UniProt O94901)
inactive: [1] -0.035 | [2] -0.073 | [3] -0.028 | [4] 0.102 | entinostat 0.18 | vorinostat 0.06 | citarinostat -0.115 | silmitasertib -0.009 | [5] -0.226 | [6] 0.075 | entospletinib -0.064

STAT5A (UniProt P42229)
inactive: [1] -0.115 | [2] -0.112 | [3] -0.112 | [4] -0.115 | entinostat 0.112 | vorinostat 0.061 | citarinostat 0.194 | silmitasertib 0.037 | [5] -0.029 | [6] 0.061 | entospletinib -0.087

TK1 (UniProt K7ERV3)
inactive: [1] -0.127 | [2] -0.054 | [3] -0.005 | [4] 0.022 | entinostat -0.071 | vorinostat -0.003 | silmitasertib -0.039 | [5] -0.116

SMAP2 (UniProt Q8WU79)
inactive: [1] -0.013 | [2] 0.024 | [3] -0.043 | [4] -0.069 | entinostat -0.01 | vorinostat 0.002 | citarinostat 0.056 | silmitasertib 0.06 | [5] -0.122 | [6] -0.028 | entospletinib 0.019

STK38 (UniProt Q15208)
inactive: [1] -0.072 | [2] -0.077 | [3] -0.11 | [4] -0.062 | entinostat 0.129 | vorinostat 0.016 | citarinostat 0.097 | silmitasertib 0.061 | [5] 0.004 | [6] -0.086 | entospletinib -0.033

SPG11 (UniProt Q96JI7)
inactive: [1] -0.395 | [2] -0.138 | [3] 0.145 | [4] -0.293 | entinostat -0.25 | vorinostat -0.638 | citarinostat -0.233 | silmitasertib 0.01 | [5] 0.041 | [6] -0.219 | entospletinib 0.185

TBRG4 (UniProt Q969Z0)
inactive: [1] -0.103 | [2] -0.172 | [3] -0.58 | [4] -0.255 | entinostat 0.214 | vorinostat 0.201 | citarinostat 0.128 | silmitasertib 0.074 | [5] -0.191 | [6] -0.086 | entospletinib -0.027

TACC2 (UniProt O95359)
inactive: [1] -0.013 | [2] -0.027 | [3] -0.052 | [4] -0.187 | entinostat 0.035 | vorinostat -0.033 | citarinostat 0.003 | silmitasertib 0.116 | [6] -0.073 | entospletinib -0.009

SLIRP (UniProt Q9GZT3)
inactive: [1] -0.121 | [2] -0.106 | [3] -0.041 | [4] -0.062 | entinostat 0.127 | vorinostat -0.055 | citarinostat 0.023 | silmitasertib -0.016 | [5] -0.129 | [6] -0.129 | entospletinib 0.134

STRN (UniProt O43815)
inactive: [1] -0.055 | [2] 0.019 | [3] -0.037 | [4] 0.019 | entinostat -0.008 | vorinostat 0.024 | citarinostat 0.028 | silmitasertib 0 | [5] -0.051 | [6] -0.031 | entospletinib 0.03

SOX5 (UniProt P35711)
inactive: [1] 0.035 | [2] -0.064 | [3] -0.015 | [4] 0.03 | entinostat -0.129 | silmitasertib 0.018

SRCAP (UniProt Q6ZRS2)
UniProt Q6ZRS2, sequence (Q6ZRS2 whole entry, looked up): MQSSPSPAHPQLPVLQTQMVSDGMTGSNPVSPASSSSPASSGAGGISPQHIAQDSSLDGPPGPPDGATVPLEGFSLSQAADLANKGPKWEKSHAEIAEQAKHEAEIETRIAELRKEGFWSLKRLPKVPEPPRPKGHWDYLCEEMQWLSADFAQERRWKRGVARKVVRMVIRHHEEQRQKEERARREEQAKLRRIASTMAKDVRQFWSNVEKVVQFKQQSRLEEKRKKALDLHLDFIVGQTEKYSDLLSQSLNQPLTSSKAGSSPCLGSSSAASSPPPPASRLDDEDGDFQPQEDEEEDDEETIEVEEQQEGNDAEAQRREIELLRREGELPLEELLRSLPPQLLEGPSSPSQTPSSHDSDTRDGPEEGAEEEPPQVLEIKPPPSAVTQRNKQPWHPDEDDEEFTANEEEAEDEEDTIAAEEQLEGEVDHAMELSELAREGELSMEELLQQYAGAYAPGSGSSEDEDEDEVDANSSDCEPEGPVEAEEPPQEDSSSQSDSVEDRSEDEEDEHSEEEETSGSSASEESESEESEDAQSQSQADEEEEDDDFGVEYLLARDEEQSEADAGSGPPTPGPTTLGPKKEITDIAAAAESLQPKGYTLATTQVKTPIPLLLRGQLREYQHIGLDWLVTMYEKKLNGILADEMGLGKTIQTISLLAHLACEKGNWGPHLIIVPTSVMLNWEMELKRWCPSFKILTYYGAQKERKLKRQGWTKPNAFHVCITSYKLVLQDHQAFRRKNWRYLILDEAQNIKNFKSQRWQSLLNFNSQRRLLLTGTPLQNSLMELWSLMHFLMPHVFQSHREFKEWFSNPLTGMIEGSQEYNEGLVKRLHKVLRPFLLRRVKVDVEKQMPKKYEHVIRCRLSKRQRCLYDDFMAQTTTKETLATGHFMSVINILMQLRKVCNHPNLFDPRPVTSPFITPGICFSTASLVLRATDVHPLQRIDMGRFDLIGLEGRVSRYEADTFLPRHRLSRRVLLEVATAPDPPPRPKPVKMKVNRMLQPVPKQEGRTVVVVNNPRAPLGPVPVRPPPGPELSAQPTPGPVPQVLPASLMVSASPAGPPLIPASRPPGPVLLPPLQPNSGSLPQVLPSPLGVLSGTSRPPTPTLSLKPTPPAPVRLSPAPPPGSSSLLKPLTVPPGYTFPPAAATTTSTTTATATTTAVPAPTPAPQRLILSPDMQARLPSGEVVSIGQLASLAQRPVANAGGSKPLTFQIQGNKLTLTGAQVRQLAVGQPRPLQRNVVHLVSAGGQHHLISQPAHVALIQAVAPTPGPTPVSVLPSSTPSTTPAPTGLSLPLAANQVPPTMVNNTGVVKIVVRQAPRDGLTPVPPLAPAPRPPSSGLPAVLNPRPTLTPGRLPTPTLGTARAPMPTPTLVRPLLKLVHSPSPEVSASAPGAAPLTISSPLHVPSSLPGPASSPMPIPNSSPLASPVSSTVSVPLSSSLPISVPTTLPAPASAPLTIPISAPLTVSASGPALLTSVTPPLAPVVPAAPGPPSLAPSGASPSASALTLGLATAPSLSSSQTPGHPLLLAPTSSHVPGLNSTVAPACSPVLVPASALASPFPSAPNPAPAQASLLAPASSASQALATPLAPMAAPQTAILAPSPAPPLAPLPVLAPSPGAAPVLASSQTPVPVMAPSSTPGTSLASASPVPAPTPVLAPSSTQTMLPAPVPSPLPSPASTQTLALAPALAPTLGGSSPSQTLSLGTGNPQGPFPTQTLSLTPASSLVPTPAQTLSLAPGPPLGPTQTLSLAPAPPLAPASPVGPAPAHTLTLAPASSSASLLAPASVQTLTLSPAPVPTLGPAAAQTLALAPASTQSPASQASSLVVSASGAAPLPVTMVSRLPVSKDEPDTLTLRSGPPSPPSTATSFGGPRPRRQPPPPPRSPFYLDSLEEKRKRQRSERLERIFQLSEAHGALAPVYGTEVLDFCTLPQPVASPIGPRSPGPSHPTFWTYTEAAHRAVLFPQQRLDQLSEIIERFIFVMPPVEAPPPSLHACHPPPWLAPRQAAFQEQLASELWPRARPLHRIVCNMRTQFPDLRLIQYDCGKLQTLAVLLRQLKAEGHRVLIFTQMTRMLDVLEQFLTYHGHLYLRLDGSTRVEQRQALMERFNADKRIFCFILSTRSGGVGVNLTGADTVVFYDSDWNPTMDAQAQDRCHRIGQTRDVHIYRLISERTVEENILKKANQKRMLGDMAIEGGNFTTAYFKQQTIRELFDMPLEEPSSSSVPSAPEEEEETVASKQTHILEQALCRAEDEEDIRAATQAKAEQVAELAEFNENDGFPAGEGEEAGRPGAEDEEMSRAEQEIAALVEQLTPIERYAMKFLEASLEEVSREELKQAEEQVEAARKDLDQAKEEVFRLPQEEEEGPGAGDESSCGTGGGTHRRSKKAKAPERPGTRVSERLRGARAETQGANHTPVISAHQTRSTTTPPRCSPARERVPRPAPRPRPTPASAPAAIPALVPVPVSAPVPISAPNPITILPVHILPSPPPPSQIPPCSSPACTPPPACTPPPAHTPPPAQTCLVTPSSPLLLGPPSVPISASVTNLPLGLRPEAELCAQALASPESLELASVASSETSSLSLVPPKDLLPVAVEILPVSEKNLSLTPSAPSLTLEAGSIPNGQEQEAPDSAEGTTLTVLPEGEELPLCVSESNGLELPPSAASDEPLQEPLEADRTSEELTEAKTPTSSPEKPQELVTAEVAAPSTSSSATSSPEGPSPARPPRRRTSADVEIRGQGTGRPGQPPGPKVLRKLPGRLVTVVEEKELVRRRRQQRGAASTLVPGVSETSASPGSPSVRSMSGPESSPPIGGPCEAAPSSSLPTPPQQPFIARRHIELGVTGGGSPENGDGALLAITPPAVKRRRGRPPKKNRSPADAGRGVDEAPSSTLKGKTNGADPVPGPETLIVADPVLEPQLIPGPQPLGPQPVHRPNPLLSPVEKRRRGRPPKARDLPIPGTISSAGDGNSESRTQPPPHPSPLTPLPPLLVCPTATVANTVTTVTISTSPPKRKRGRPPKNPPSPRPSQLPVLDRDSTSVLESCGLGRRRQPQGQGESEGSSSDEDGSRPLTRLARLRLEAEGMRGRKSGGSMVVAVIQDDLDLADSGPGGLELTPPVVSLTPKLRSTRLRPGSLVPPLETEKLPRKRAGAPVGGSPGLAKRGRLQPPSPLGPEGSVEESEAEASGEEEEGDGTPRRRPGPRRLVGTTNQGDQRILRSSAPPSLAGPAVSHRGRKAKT
inactive: [1] -0.079 | [3] 0.001 | [4] -0.041 | entinostat 0.077 | vorinostat -0.039 | citarinostat 0.014 | silmitasertib -0.022 | [6] 0.001 | entospletinib 0.029

SLC9A6 isoform 3 (UniProt Q92581)
inactive: [2] 0.009 | citarinostat -0.066 | [6] 0.172 | entospletinib 0.052

SP2 (UniProt Q02086)
UniProt Q02086, sequence (Q02086 whole entry, looked up): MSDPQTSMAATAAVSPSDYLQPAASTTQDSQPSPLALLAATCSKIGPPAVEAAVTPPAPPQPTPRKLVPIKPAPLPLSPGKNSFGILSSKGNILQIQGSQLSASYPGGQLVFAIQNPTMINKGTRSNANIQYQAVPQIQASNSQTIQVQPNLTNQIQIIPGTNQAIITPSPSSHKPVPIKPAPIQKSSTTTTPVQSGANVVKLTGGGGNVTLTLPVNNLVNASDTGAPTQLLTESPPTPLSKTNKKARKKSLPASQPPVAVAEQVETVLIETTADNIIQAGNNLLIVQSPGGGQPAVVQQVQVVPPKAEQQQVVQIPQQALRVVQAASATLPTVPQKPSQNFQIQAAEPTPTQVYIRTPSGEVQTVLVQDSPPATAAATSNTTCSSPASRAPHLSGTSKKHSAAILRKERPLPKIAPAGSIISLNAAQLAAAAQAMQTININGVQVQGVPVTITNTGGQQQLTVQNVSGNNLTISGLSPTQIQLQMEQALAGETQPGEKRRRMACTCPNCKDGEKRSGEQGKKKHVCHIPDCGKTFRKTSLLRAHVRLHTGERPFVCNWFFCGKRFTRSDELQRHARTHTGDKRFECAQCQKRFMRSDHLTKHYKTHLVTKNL
inactive: [1] 0.164 | [2] -0.144 | entinostat -0.018 | citarinostat -0.063 | [6] -0.293 | entospletinib 0.07

SLC38A2 (UniProt Q96QD8)
inactive: [1] -0.023 | [2] -0.046 | [3] -0.037 | [4] -0.12 | entinostat 0.018 | citarinostat 0.025 | silmitasertib 0.054 | [5] 0.014 | [6] -0.088 | entospletinib -0.02

SSBP4 (UniProt Q9BWG4)
inactive: [1] 0.177 | [2] 0.041 | [3] -0.024 | entinostat -0.084 | vorinostat -0.107 | citarinostat 0.018 | silmitasertib -0.008 | [6] -0.093 | entospletinib 0.119

TATDN2 (UniProt Q93075)
inactive: [1] -0.115 | [2] 0.003 | [4] -0.126 | entinostat 0.009 | vorinostat 0.004 | [5] 0.067 | [6] 0.06 | entospletinib -0.046
active: citarinostat -0.52

TBP (UniProt P20226)
inactive: [2] 0.095 | [3] 0.015 | [4] 0.033 | citarinostat 0.013 | silmitasertib 0.183 | [5] -0.025 | [6] -0.041 | entospletinib 0.012

SYK (UniProt P43405)
inactive: [4] -0.029 | citarinostat -0.029 | [5] 0.075 | [6] -0.123 | entospletinib 0.015

SLC35B1 isoform 2 (UniProt P78383)
inactive: [1] -0.054 | [3] -0.029 | [4] -0.057 | entinostat 0.041 | citarinostat -0.052 | silmitasertib 0.261 | [5] 0.138 | [6] -0.327 | entospletinib -0.154

SREBF1 isoform 4 (UniProt P36956)
inactive: citarinostat 0.095 | silmitasertib 0.01 | [5] 0.057 | [6] 0.007 | entospletinib 0.015
active: [3] -0.565

TBC1D2 (UniProt Q9BYX2)
inactive: [2] -0.078 | [3] -0.181 | vorinostat -0.022 | citarinostat -0.026 | silmitasertib 0.26 | [5] 0.058 | [6] -0.202 | entospletinib -0.015

SPIRE1 (UniProt Q08AE8)
inactive: [2] -0.025 | [3] 0.063 | [4] -0.04 | vorinostat -0.035 | citarinostat 0.022 | silmitasertib -0.008 | [5] 0.224 | [6] 0.023 | entospletinib -0.085

TAOK2 (UniProt Q9UL54)
inactive: [3] -0.01 | vorinostat 0.081 | citarinostat 0.056 | silmitasertib -0.009 | [5] 0.184 | [6] 0.12 | entospletinib -0.038

SPAG9 isoform 4 (UniProt O60271)
inactive: [1] -0.101 | [2] -0.164 | [3] -0.09 | [4] -0.199 | entinostat 0.034 | citarinostat -0.048 | silmitasertib 0.014 | [6] -0.017 | entospletinib 0.003

SSB (UniProt E7ERC4)
inactive: [3] -0.168 | [4] -0.065 | vorinostat -0.176 | silmitasertib 0.022

TM7SF3 (UniProt Q9NS93)
active: [3] -0.359
inactive: [1] 0.091 | [2] 0.048 | entinostat 0.076 | citarinostat 0.179 | silmitasertib 0.066 | [6] 0.084 | entospletinib -0.081

SNRK (UniProt Q9NRH2)
inactive: [1] -0.19 | entinostat -0.046 | citarinostat 0.26 | [6] 0.325 | entospletinib -0.27

TM7SF2 (UniProt O76062)
inactive: [1] 0.057 | [4] -0.276 | entinostat 0.119

SNX2 isoform 2 (UniProt O60749)
inactive: [1] 0.043 | [2] -0.004 | [4] -0.264 | entinostat 0.088 | citarinostat 0.065 | [5] -0.183 | [6] -0.1 | entospletinib -0.255

SMPD4 isoform 2 (UniProt Q9NXE4)
inactive: [2] -0.1 | [3] 0.014 | [4] -0.03 | vorinostat 0.216 | silmitasertib -0.058

THAP9 (UniProt Q9H5L6)
inactive: [2] 0.021 | [3] 0.024 | silmitasertib 0.049

SUPT5H isoform 2 (UniProt O00267)
inactive: [4] -0.046

TAF6L (UniProt Q9Y6J9)
inactive: [1] -0.038 | [2] -0.067 | [3] -0.061 | entinostat 0.033 | vorinostat 0.248 | silmitasertib 0.303

SLC27A1 (UniProt Q6PCB7)
inactive: [1] 0.026 | [2] -0.012 | [3] -0.016 | [4] 0.038 | entinostat -0.013 | silmitasertib -0.039 | [5] 0.014

SLC46A1 (UniProt Q96NT5)
inactive: [2] -0.143 | [4] 0.137 | vorinostat -0.005 | citarinostat -0.061 | [6] 0.01 | entospletinib 0.078

SSBP4 (UniProt U3KPY3)
inactive: [3] -0.014 | [4] 0.016 | silmitasertib 0.133

TC2N (UniProt Q8N9U0)
inactive: [2] 0.015 | [3] -0.067 | [4] -0.13 | silmitasertib -0.186

TCOF1 isoform 3 (UniProt Q13428)
inactive: [1] 0.283 | entinostat 0.008 | vorinostat 0.205 | citarinostat 0.105 | [5] 0.067 | [6] -0.146 | entospletinib 0.399

TENT5C (UniProt Q5VWP2)
inactive: [1] -0.095 | [3] 0.006 | [4] -0.32 | entinostat 0.035 | vorinostat -0.104 | citarinostat 0.144 | silmitasertib -0.038 | [6] -0.133 | entospletinib 0.019

SRFBP1 (UniProt Q8NEF9)
inactive: [1] 0.038 | [2] 0.198 | [3] 0.211 | entinostat -0.071 | vorinostat 0.009 | citarinostat 0 | silmitasertib 0.054 | [5] 0.122 | [6] 0.116 | entospletinib -0.082

SLC39A1 (UniProt Q9NY26)
inactive: vorinostat 0.181

TCOF1 isoform 6 (UniProt Q13428)
inactive: [1] 0.281 | [3] -0.07 | [4] 0.077 | entinostat 0.23 | citarinostat 0.18 | silmitasertib 0.028 | [6] -0.042 | entospletinib -0.006

SMARCB1 (UniProt Q12824)
inactive: [1] -0.023 | [4] -0.261 | entinostat -0.005 | vorinostat -0.158 | citarinostat -0.171 | [6] -0.103
active: entospletinib 0.887

TANGO6 (UniProt Q9C0B7)
UniProt Q9C0B7, sequence (Q9C0B7 whole entry, looked up): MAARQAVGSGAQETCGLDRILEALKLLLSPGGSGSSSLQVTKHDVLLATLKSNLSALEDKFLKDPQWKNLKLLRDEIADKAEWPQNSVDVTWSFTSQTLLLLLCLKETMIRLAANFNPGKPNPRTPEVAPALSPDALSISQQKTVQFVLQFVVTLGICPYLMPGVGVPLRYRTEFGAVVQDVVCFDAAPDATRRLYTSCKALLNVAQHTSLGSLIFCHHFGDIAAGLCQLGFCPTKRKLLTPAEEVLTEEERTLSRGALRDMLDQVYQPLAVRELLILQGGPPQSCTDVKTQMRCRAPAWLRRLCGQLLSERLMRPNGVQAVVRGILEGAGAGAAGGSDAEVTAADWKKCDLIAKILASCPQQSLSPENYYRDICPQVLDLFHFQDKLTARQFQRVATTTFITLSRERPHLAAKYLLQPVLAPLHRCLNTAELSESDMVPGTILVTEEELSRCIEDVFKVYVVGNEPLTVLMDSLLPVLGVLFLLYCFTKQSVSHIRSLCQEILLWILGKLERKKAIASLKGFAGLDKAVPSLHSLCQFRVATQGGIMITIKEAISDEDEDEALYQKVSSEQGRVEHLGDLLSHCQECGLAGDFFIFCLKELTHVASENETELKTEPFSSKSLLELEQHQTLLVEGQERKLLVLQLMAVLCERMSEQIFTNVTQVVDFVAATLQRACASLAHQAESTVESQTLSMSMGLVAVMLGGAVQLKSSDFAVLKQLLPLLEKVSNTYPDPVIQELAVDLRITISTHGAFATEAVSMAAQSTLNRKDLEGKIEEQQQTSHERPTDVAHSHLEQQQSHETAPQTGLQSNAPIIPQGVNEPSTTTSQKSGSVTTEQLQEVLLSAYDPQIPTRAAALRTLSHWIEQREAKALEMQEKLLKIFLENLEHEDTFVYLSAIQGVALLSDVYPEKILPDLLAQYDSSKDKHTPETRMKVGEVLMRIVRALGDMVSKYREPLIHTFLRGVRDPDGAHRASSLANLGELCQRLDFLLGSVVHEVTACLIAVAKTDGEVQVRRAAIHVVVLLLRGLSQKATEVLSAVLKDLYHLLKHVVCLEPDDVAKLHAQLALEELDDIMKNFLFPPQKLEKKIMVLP
inactive: [1] -0.007 | [2] -0.002 | [3] -0.167 | entinostat 0.035 | citarinostat -0.071 | silmitasertib 0.084 | [5] 0.017 | [6] -0.089 | entospletinib -0.089

TMBIM6 isoform 2 (UniProt P55061)
inactive: [1] 0.027 | [2] -0.119 | [3] 0.189 | [4] -0.015 | entinostat 0.044 | citarinostat 0.05 | silmitasertib -0.206 | [5] -0.089 | [6] -0.067 | entospletinib -0.038

SLC8B1 (UniProt Q6J4K2)
inactive: [2] -0.078 | [4] 0.034 | vorinostat -0.031

TEX30 (UniProt Q5JUR7)
inactive: [2] -0.101 | [3] -0.097 | [4] -0.1 | vorinostat 0.121 | silmitasertib 0.073 | [5] -0.04
